Screens: PubChem BioAssay, National Center for Advancing Translational Sciences (NCATS)
Vaccinia Venus – qHTS for Stage-Specific Inhibitors of Vaccinia Orthopoxvirus: Venus Reporter Primary qHTS; Vaccinia virus Venus reporter expression, fluorescence; Potency, µM (doses to about 36.5 µM), without a hit: at the highest dose activity change, negative = inhibition, usual class: inhibitors; 330,000 compounds, 0.46% hits; calls by dose curve; tested in A549 cells; note: potency is the fitted concentration of half-maximal effect; nearly all actives have a fitted effect of over 30% in size
HCV inhibitor – qHTS Assay for Inhibitors of Hepatitis C Virus (HCV). Huh7.5.1 HCVcc-Cre infection, luciferase reporter, 44 h. 340,000 compounds, 3.4% hits. Potency, µM (highest dose often 41.8 µM), for inactives: at the top dose activity change, negative = inhibition, actives largely listed as inhibitors; active = well fitted inhibition curve with a large enough effect; inconclusive = small, poorly fitted or top-dose-only effect, or another doubt; inactive = no such curve, though single readings can be large or run the other way; note: potency is the fitted concentration of half-maximal effect
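Luciferase read-out (15 sec integration) after a 15 min room-temperature substrate step quantifies HCVcc-Cre infection. Cells, 1,000 per well, had compound added 4 h post-plating, then virus at ~0.5 moi, and were cultured 44 h.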
HCMV inh – qHTS Assay for inhibitors of the human cytomegalovirus (HCMV) | HFF cells, HCMV-luciferase reporter, 72 h; stronger effect = lower value | activity change, negative = inhibition, % at 57.5 µM | 410,000 compounds, 4.5% hits; in the data active = activity change below about -60%; inconclusive = no clear call, values can overlap the other calls; inactive = above about -39%
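Two-dose cell screen: HFF monolayers treated with compounds and infected with luciferase-expressing HCMV at 1 PFU/cell, 72 h at 37C, then lysed for luciferase measurement.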
VACV mCherry inh – qHTS for Stage-Specific Inhibitors of Vaccinia Orthopoxvirus: mCherry Reporter Primary qHTS; Potency, µM (titrated, usually from 36.5 µM), inactives show at the highest dose activity change, negative = inhibition, hits mostly inhibitors; Vaccinia virus mCherry reporter infection, fluorescence; 310,000 compounds, 0.63% hits; calls by dose curve; tested in A549 cells; note: potency is the fitted concentration of half-maximal effect; nearly all actives have a fitted effect of over 35% in size
FMDV inh – High Throughput Screening for Foot and Mouth Disease Virus Antivirals | 410,000 compounds, 1.2% hits | FMDV antiviral cell-based qHTS | Potency, µM (highest dose often 57.9 µM), without a hit: at the top dose activity change, negative = inhibition, usual class: inhibitors; calls by dose curve; tested in HEK293T cells; note: read-out not given here; potency is the fitted concentration of half-maximal effect; nearly all actives have a fitted effect of over 45% in size
Numbers without * were called inactive; i = inactive; ? = inconclusive; . = not tested or not shown; + = active, no number; [ ] = remark or other dose. A selection: hits, their analogues and other compounds. The true share with any hit is near 7.3%. % is set by controls: 0 for no effect and ±100 for the full control effect.

SMILES | Vaccinia Venus | HCV inhibitor | HCMV inh | VACV mCherry inh | FMDV inh
COC(=O)[C@H](Cc1ccccc1)N(C)S(=O)(=O)c1cccc(S(=O)(=O)N(C)[C@@H](Cc2ccccc2)C(=O)OC)c1 | -17% | -26% | -29 | -8% | -6%
COc1ccc(-c2c(C#N)c(SCc3c(C)noc3C)nc3c2C(=O)CC(C)(C)C3)cc1 | 3% | 16% | 10 | 3% | -21%
NC1=NN=C(c2ccc3c(c2)OCCO3)CS1 | -18% | 6% | 47 | -15% | 11µM*
C=CCn1c(SCC(=O)Nc2cc3oc4ccccc4c3cc2OC)nnc1-c1cnccn1 | . | 13µM* | -4 | . | 7%
CCOc1cc(C(=O)N2CCC3(CC2)NCCc2[nH]cnc23)cc(OCC)c1OCC | . | ? | 56 | . | -1%
COCc1c(C(=O)OCC(=O)c2c(N)n(CC(C)C)c(=O)n(C)c2=O)oc2ccccc12 | . | ? | -8 | . | 32µM*
O=C(/C=C/c1ccco1)Nc1ccc(Cl)c(S(=O)(=O)N2CCOCC2)c1 | . | 10µM* | -69* | . | 22µM*
COc1ccc(S(=O)(=O)NCc2ccco2)cc1NC(=O)c1ccccc1 | -22% | -29% | -1 | i | 56%
COc1cnc(-c2ccccn2)nc1Sc1ccc(C)cc1 | ? | ? | -81* | ? | -3%
COc1ccc(Cc2nc3ccc(C(=O)NC(C)c4cn(C)nc4C)cc3o2)cc1 (centres undefined) | . | ? | -36 | . | -15%
CCOc1ccc2ccccc2c1/C=N/n1cncn1 | . | 11µM* | -13 | . | 5%
CN(C)S(=O)(=O)c1ccc(Cl)c(NC(=O)CNC2(C)CCS(=O)(=O)C2)c1 (centres undefined) | 3% | -1% | 5 | -11% | -7%
CCCN1C/C(=C/c2ccc3c(c2)OCO3)C(=O)/C(=C/c2ccc3c(c2)OCO3)C1 | ? | ? | 3 | ? | 18µM*
Fc1cccc(F)c1/C=N/Nc1ccccn1 | . | -5% | -31 | . | 63%
Cc1c(C(C)C)c(=O)n(-c2ccc(S(=O)(=O)NC3CCCCC3)cc2)n1C | -9% | 5µM* | -89* | i | -29%
CC(C)c1ccc2[nH]c(O)c(N=NC(=S)NCCc3ccccc3)c2c1 | . | ? | ? | . | -15%
COc1ccc(N2CCN(C(=O)CCC(=O)N3CCOc4ccc(Cl)cc43)CC2)cc1 | ? | ? | -99* | 14µM* | -29%
CCCCN(C)CCNC(=O)C1CCN(c2nc3ccc(CC)cc3s2)CC1 | -10% | . | -98* | -6% | 0%
CCOc1ccccc1N1C(=O)NC(=O)/C(=C/c2ccc3c4c(cccc24)CC3)C1=O | -11% | 16% | 49 | . | 40µM*
Cn1c(N)c(C(=O)CSc2nn(-c3ccccc3)c(=S)s2)c(=O)n(C)c1=O | -8% | 10µM* | ? | ? | 25µM*
O=C1C(=O)N(C/C=C/c2ccccc2)c2ccccc21 | -14% | -26% | -22 | -12% | -2%
COc1cc(OC)c2c(-c3cccc(-c4sccc4C(C)=O)c3)cc(=O)oc2c1 | ? | 3.2µM* | -79* | ? | 0%
CCc1ccc(NC(=O)C2CCN(S(=O)(=O)c3cnc[nH]3)CC2)cc1 | . | 3% | + | . | -27%
O=C(Nc1cccc([N+](=O)[O-])c1)c1cc2ccccc2cc1O | ? | 5.6µM* | -101* | ? | -15%
Cc1ccc2oc(C(Cl)(Cl)Cl)cc(=O)c2c1 | ? | ? | -89* | 11µM* | .
SMILES | Vaccinia Venus | HCV inhibitor | HCMV inh | VACV mCherry inh | FMDV inh
CCN(Cc1ccccc1)C(=O)Cn1c(=O)oc2cc(S(=O)(=O)N3CCCCCC3)ccc21 | -18% | . | ? | -6% | -6%
Cc1ccc(OCCOC(=O)Nc2ccccc2)cc1 | -15% | 10% | -62* | -11% | 1%
COc1cc(NC(=O)C2C3CCC(O3)C2C(=O)O)cc(OC)c1 (centres undefined) | -14% | -5% | -22 | ? | -8%
C=C1C(O)[C@@H]2O[C@]3(CC[C@H](/C=C/C(C)[C@@H]4CC(C)=CC5(O[C@H](C[C@@](C)(O)C(=O)O)CCC5O)O4)O3)CC[C@H]2O[C@@H]1C(O)CC(C)[C@H]1OC2(CCCCO2)CCC1C (some centres undefined) | 0.32µM* | ? | . | -23% | 1µM*
COc1ccc(CC(=O)N2CCN(c3cccc(C)c3C)CC2)cc1 | . | -27% | 10 | . | -2%
COc1ccc(NS(=O)(=O)c2c(C)n(C)c(=O)n(C)c2=O)cc1OC | 1% | 11% | 18 | -21% | -5%
CN1C2CCC1CC(OC(c1ccccc1)c1ccccc1)C2 (centres undefined) | . | ? | -32 | . | ?
OCC[C@H]1C[C@@H](O)[C@H](O)[C@]2(CCc3ccccc3CO2)O1 | -9% | -3% | -10 | -16% | -4%
CC1=C(C(=O)OCc2ccc3nsnc3c2)N2C(=O)[C@@H](NC(=O)OCc3ccc4nsnc4c3)[C@H]2SC1 | -4% | . | . | i | .
CCOc1ccc(NC(=O)c2ccc(F)c(S(=O)(=O)N(CC)Cc3ccccc3)c2)cc1 | -39% | . | -97* | -43% | ?
CSc1nc(N)nc2c1ncn2CC(=O)Nc1ccc(C)c(C)c1 | ? | 3.5µM* | -30 | -27% | ?
Cc1ccccc1/C=C/C1=NCCN1 | -16% | -25% | -32 | -1% | -28%
C[C@@H]1CN([C@H](C)CO)C(=O)c2cc(Br)cnc2O[C@@H]1CN(C)C(=O)c1ccccc1 | -10% | . | 25 | i | -18%
C/C(CS(=O)(=O)c1ccc(Cl)c(Cl)c1)=N/NC(N)=S | -28% | -18% | -70* | -27% | 7%
Cc1ccc2cc(CN(Cc3ccccc3)Cc3nnnn3C3CCCC3)c(=O)[nH]c2c1 | ? | ? | -37 | -17% | .
CCOC(=O)C1=C(O)c2ccccc2C(=O)/C1=C\c1ccc(C)cc1 | i | 1% | . | 448% | 28µM*
Cc1cc(Cl)ccc1C(O)c1ncc(-c2cccc3ccccc23)[nH]1 (centres undefined) | -4% | . | 8 | -10% | 9%
Oc1ccccc1-c1nc(NC2CCCC2)c2ccccc2n1 | . | ? | 28 | . | -29%
CC1(Cc2ccc3c(c2)OCO3)C(=O)Nc2c(Cl)ccc(Cl)c21 (centres undefined) | -12% | . | -68* | -8% | 0%
Cc1ccc(S(=O)(=O)N2CCCCC2)cc1NC(=O)CN1CCCC1c1cccs1 (centres undefined) | -5% | . | -13 | -1% | -21%
CC1(C)C(=O)C=C[C@]2(C)C1CC(=O)[C@]1(C)C2CC[C@@]2(C)C(c3ccoc3)OC(=O)C3O[C@@]321 (some centres undefined) | -8% | . | . | -10% | 18µM*
CCC[C@H](/C=C/C(=O)OC(C)(C)C)NC(=O)C(F)(F)F | . | . | 17 | . | .
C[n+]1ccccc1/C=C1\Sc2ccccc2N1CCO | -6% | ? | ? | -13% | -13%
